HEK293 tox: cytotoxic compounds in HEK 293 cells. HEK 293 viability, ATP luminescence (CellTiter-Glo), 48-72 h. Potency, µM (doses to about 115 µM), actives largely listed as inhibitors. 94,000 compounds, 6.6% hits; further: nearly all actives have a fitted effect of over 60% in size
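Read-out: CellTiter-Glo ATP luminescence. Cells: HEK 293, 250 cells/well. Exposure: 48 or 72 hr, 37 degree Celsius.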
GPT2 inh: GPT2 alanine aminotransferase inhibition; Recombinant GPT2, coupled pyruvate oxidase/HRP Amplex Red fluorescence; Potency, µM (top dose mostly 57.7 µM), usual class: inhibitors; 100,000 compounds, 0.25% hits; further: nearly all actives have a fitted effect of over 60% in size
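Fluorescence read-out: pyruvate from GPT2 turnover coupled to pyruvate oxidase, HRP and Amplex Red (0.2mM ThPP, 0.2U/mL PO and HRP, 50uM Amplex final). Substrates 250uM a-KG, 2mM L-alanine; enzyme 10ng/uL; 30 min RT.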
NPR1 antag: blocks ANP-stimulated signaling of human Npr1 receptor; HEK293 hNpr1 GloSensor cGMP, ANP-stimulated luminescence; Potency, µM (highest dose often 46.3 µM), actives largely listed as inhibitors; 76,000 compounds, 1.6% hits; calls by dose curve; further: nearly all actives have a fitted effect of over 60% in size
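Compound pre-incubated 30 min at room temperature on GloSensor-loaded HEK293 cells stably carrying hNpr1 and the pGS-40F cGMP biosensor. Stimulation uses hNppA at 0.1 nM final; luminescence is taken at baseline and 20 min post-agonist.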
FLuc inh: Photinus pyralis luciferase inhibition. 76,000 compounds, 2.5% hits. purified P. pyralis luciferase, luminescence, biochemical. P08659. AID 1347043. Potency, µM (titrated, usually from 115 µM), hits mostly inhibitors; further: nearly all actives have a fitted effect of over 65% in size
Target sequence (P08659 whole entry, looked up): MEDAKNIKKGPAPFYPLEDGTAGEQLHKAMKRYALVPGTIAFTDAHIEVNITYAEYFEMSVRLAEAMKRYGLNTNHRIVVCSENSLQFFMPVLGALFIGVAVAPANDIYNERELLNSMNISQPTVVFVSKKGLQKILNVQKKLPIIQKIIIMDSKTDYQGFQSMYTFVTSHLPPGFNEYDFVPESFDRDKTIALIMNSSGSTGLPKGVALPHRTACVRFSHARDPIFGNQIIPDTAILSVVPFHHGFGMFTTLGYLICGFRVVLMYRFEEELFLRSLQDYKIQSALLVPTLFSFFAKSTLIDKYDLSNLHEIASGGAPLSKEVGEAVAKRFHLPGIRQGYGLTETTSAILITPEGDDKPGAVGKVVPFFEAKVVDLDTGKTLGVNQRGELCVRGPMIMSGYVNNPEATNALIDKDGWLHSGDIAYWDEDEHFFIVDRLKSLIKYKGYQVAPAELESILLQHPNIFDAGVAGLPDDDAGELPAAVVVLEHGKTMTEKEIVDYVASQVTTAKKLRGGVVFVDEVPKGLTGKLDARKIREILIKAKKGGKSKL
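Luminescence read by CCD imager after adding enzyme (10nM final) to wells holding compound, titrated in qHTS. Substrates 10uM each D-luciferin and ATP; buffer 50mM Tris acetate pH 7.5, 10mM Mg acetate, Tween-20, BSA.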
3T3 cytotox: cytotoxic compounds in NIH 3T3 cells | 94,000 compounds, 4.3% hits | AID 1345082 | NIH 3T3 viability, CellTiter-Glo ATP luminescence, 48-72 h | Potency, µM (titrated, usually from 96.7 µM), hits mostly inhibitors; further: nearly all actives have a fitted effect of over 55% in size
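Mouse fibroblast NIH 3T3 cells, 400 per well, received compound via pintool and were incubated for 48 or 72 hr prior to CellTiter-Glo ATP luminescence measurement.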
Of the large screens only hits and unclear results are named; the others gave an inactive call; ! = not active in a repeat. Rows were chosen to be rich in hits. Some 10% of all compounds tested hit in one or more screens of this group. Unless noted, the call rests on the fitted dose curve; in most records, active means well fitted curve in the direction sought with a large enough effect; inconclusive means small, poorly fitted or top-dose-only effect, or another doubt; inactive means no such curve, though single readings can be large; an effect the other way counts as inactive or inconclusive.

CN(c1ccccc1)c1cc(=O)c2ccnc(Nc3cccnc3)c2o1	HEK293 tox inconclusive, GPT2 inh inconclusive, NPR1 antag inconclusive, 3T3 cytotox 10µM
O=C(NCc1ccc(F)cc1)C1CCCN(Cc2cccc(-c3cccs3)c2)C1 (centres undefined)	HEK293 tox 39.8µM, 3T3 cytotox inconclusive (no result: NPR1 antag, FLuc inh)
COc1ccc(-c2cc(C(=O)N3CCN(Cc4ccccc4)CC3)c3cnn(C)c3n2)cc1	HEK293 tox 35.5µM, 3T3 cytotox inconclusive (no result: GPT2 inh, NPR1 antag, FLuc inh)
CCOC(=O)C1CCCN(C(=O)C2CC(c3ccc(CC)cc3)CN(C(=O)c3ccoc3)C2)C1 (centres undefined)	HEK293 tox 45µM, 3T3 cytotox inconclusive
COc1ccc(Nc2ncc(-c3cnn(C)c3)c3c2OCC3)cc1	HEK293 tox inconclusive, FLuc inh 25.1µM, 3T3 cytotox inconclusive
COc1ccc(CN2Cc3[nH]cnc3C[C@H]2c2nc(-c3ccc4ccccc4c3)no2)cc1	HEK293 tox 44.7µM, GPT2 inh inconclusive, 3T3 cytotox 39.8µM
COc1ccccc1-c1cccc(C(=O)N2CCN(C(=O)c3ccc(C)cc3)CC2)c1	HEK293 tox 39.8µM, 3T3 cytotox inconclusive (no result: NPR1 antag, FLuc inh)
NC(=O)CCN(Cc1ccccc1)C(=O)C1CCN(C(=O)C2CCCC2)CC1	none
O=C1CC(c2ccccc2)N(C(=O)CNC(=O)NCc2ccccc2)CCCCCN1 (centres undefined)	none
CCc1nc2c(c(-c3ccc(Cl)cc3)n1)CCN(Cc1ccc(C(F)(F)F)cc1)CC2	HEK293 tox 50µM
Cc1ccc(-c2cn3cc(C(=O)NCCc4ccccc4)nc3s2)cc1	none (no result: NPR1 antag, FLuc inh)
O=C(NCc1ccc(F)cc1)c1cnc2n1CCN(CCc1ccccc1)CC2	HEK293 tox inconclusive, 3T3 cytotox inconclusive
CC1=C[C@@H](CNC(=O)CC2(CC(=O)O)CCCC2)[C@H](C(C)C)C[C@H]1Cc1nc2ccncc2[nH]1	none
O=C(C1CCCCC1)N1CCC(C2CCN(Cc3cccc(F)c3F)CC2)C1 (centres undefined)	HEK293 tox 79.4µM, 3T3 cytotox inconclusive
CC#CC(=O)N1CCCC(C(=O)Nc2ccc(-c3cccc(OC)c3)cc2)C1 (centres undefined)	HEK293 tox inconclusive, NPR1 antag inconclusive, FLuc inh inconclusive, 3T3 cytotox inconclusive
COc1ccc(CN(C(=O)c2ccco2)c2ccc(CC(=O)NCc3ccccc3)cc2)cc1	HEK293 tox inconclusive, 3T3 cytotox 35.5µM
CN(C)c1ccc(CN2CCC3(C2)C(=O)N(C)c2ccccc23)cc1 (centres undefined)	HEK293 tox 79.4µM, 3T3 cytotox inconclusive
CO[C@H]1[C@H](NC(=O)c2cc(C)nn2C)c2ccccc2C12CCNCC2	none
Cc1ccc([S+](=O)([O-])N2CCC(N3CC4CCCN4C3=O)CC2)cc1 (centres undefined)	none
FC(F)(F)c1ccc2nc([C@H]3CCN(C4CCCCC4)C3)[nH]c2c1	HEK293 tox inconclusive, FLuc inh 56.2µM, 3T3 cytotox 89.1µM
COc1ccc(NC(=O)C2=NO[C@@H]3CN(c4cccnc4)C[C@H]23)cc1	HEK293 tox inconclusive, NPR1 antag inconclusive, FLuc inh 35.5µM, 3T3 cytotox inconclusive
CC1(C(=O)NCc2ccncc2)CCCc2cnc(Nc3ccccc3)nc21 (centres undefined)	3T3 cytotox 100µM
COc1ccccc1NC(=O)Cn1c(-c2ccccc2)nc(C)c(CCO)c1=O	HEK293 tox 35.5µM, 3T3 cytotox inconclusive
Cc1nn(-c2ccccc2)c2c1C(C)N(C1CCN(C(=O)c3cccc(C(F)(F)F)c3)CC1)C2=O (centres undefined)	HEK293 tox 45µM, 3T3 cytotox inconclusive (no result: GPT2 inh, NPR1 antag, FLuc inh)
CCCCCNC(=O)CCN(CC)C(=O)c1cc(C)oc1C	HEK293 tox inconclusive, GPT2 inh inconclusive, 3T3 cytotox inconclusive
CN(C)CCNC(=O)c1nc2nc(-c3ccccc3)c(Cl)cc2n1C	3T3 cytotox inconclusive
CSCCNC(=O)c1cc(Br)cn2ccnc12	FLuc inh 44.7µM!
COc1cc(-c2ccnc(-c3nnc(C)n3Cc3ccccc3)c2)ccn1	HEK293 tox inconclusive, 3T3 cytotox inconclusive
CCC(C)NC(=O)c1cc2n(n1)CC(c1ccc3c(c1)OCO3)OC2 (centres undefined)	HEK293 tox inconclusive, 3T3 cytotox inconclusive
COc1ccc(N=C2S[C@H]3[C@H]([C@@H](O)[C@H](O)C[C@@H]3C(N)=O)N2Cc2ccc(F)cc2)cc1	GPT2 inh inconclusive
CCCCOc1ccc(C(=O)CCN2CCCCC2)cc1	none (no result: HEK293 tox, NPR1 antag, FLuc inh, 3T3 cytotox)
Cc1noc2c(NC(C)C)cc(-c3ccsc3)nc12	HEK293 tox inconclusive, GPT2 inh inconclusive, 3T3 cytotox inconclusive

Source: PubChem
